Experimental findings from publication PMC7862700, “An all-to-all approach to the identification of sequence-specific readers for epigenetic DNA modifications on cytosine” are described below.

Common to all, as to experiment: DAPPL (digital affinity profiling via proximity ligation, sequencing); 10 mM Tris-HCl pH 7.5, 50 mM NaCl, 1 mM DTT, 4% glycerol, room temperature, 30 min; GST-TFs on glutathione beads, 16-mer random dsDNA library, 0.1% formaldehyde crosslink after washing; high values mean tight binding
The target in one experiment is T1, FLI1 (Homo sapiens, UniProt Q01543 1-452).
T1 sequence: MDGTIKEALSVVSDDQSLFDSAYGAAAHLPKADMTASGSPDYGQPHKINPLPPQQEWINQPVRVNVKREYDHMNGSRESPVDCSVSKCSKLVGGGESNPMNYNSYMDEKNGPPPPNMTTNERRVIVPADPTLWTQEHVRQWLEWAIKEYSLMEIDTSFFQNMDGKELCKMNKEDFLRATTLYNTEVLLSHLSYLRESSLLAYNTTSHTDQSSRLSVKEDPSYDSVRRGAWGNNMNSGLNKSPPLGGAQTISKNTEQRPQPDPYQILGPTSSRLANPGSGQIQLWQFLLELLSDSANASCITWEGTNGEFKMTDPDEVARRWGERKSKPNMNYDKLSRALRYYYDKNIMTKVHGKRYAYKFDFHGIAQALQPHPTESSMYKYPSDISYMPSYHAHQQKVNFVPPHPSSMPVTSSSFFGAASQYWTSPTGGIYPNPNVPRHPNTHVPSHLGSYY
Particulars: protein: recombinant; tags: N-terminal GST; dsDNA, one strand shown. The gist of the method: (§1)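 Pools of DNA-barcoded human transcription factors, expressed in yeast as GST fusions on glutathione beads and combined with a tag-only sample, were incubated with 200 nmole of a 16-mer random double-stranded DNA library. Incubation took 30 min at room temperature in Tris/NaCl/DTT/glycerol buffer and was followed by washing, 0.1% formaldehyde crosslinking, proximity ligation (BsaI/T4 ligase, 1 h, 37 °C), PCR amplification and sequencing on an Illumina NextSeq500. Binding signal is the ratio of a hexamer's read frequency for a factor to its frequency for the tag-only sample.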

The next experiment concerns the target T2, ELK1 (Homo sapiens, UniProt P19419 1-428).
T2 sequence: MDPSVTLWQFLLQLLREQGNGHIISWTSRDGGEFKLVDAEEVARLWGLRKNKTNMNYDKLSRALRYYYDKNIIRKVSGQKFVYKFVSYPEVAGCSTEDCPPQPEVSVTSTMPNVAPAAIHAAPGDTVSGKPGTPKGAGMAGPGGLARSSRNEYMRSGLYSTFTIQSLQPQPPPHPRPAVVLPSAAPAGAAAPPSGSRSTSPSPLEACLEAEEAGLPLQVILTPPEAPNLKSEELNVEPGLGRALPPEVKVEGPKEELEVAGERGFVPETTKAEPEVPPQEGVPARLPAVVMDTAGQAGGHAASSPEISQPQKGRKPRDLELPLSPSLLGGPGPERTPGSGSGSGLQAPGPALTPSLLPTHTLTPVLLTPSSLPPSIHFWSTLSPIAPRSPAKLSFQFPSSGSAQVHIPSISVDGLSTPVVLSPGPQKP
As to conditions: protein: recombinant; tags: N-terminal GST; dsDNA, one strand shown. In outline: as §1

The target of a further experiment is T3, GABPA (Homo sapiens, UniProt Q06546 1-454).
T3 sequence: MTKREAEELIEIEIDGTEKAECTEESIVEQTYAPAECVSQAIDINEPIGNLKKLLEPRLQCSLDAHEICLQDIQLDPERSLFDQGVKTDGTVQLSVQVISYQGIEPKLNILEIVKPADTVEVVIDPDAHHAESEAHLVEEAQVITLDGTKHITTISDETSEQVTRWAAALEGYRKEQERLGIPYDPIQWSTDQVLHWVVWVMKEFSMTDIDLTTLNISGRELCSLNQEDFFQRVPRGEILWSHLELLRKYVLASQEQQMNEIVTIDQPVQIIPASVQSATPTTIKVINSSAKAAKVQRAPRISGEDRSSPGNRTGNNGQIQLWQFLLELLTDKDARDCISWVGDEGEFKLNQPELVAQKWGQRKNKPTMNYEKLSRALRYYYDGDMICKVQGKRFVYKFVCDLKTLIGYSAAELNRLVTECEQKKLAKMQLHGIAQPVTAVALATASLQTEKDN
As to conditions: protein: recombinant; tags: N-terminal GST; dsDNA, one strand shown. In outline:
as §1

A further experiment deals with T4, ERG (Homo sapiens, UniProt P11308 1-479).
T4 sequence: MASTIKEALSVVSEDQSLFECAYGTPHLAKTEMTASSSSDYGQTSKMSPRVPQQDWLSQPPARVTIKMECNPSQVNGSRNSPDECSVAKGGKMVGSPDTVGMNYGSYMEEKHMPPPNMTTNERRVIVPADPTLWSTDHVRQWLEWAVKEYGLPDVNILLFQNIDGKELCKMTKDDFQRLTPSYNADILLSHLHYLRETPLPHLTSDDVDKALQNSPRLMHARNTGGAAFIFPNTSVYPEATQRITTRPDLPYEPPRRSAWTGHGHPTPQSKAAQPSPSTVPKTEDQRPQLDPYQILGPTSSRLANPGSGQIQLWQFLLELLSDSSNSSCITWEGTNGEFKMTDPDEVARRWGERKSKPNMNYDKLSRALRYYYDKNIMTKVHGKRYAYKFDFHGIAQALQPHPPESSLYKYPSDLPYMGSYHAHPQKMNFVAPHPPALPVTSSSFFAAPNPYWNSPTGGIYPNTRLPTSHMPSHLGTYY
As to conditions: protein: recombinant; tags: N-terminal GST; dsDNA, one strand shown. The gist of the method:
as §1

A further experiment deals with ELF1 (Homo sapiens, UniProt P32519 1-619). As to conditions: protein: recombinant; tags: N-terminal GST; dsDNA, one strand shown. In outline: as §1
Sequence of ELF1 (P32519 whole entry): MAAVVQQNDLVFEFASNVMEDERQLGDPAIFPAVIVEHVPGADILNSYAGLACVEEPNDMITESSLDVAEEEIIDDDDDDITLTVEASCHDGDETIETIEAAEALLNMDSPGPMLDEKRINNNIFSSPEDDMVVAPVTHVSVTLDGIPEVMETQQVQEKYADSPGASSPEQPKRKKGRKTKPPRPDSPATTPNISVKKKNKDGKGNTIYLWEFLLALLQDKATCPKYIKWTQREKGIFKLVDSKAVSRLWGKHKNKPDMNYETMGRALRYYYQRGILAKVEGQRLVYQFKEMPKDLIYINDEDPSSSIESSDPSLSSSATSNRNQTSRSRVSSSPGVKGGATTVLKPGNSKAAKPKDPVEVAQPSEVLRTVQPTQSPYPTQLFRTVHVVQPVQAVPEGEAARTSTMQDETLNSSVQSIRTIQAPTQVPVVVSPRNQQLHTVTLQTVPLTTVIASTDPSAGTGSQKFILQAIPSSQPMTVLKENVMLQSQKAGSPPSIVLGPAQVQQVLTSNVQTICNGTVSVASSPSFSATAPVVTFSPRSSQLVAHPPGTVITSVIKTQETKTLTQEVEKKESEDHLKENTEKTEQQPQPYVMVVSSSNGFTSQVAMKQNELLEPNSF
The target of a further experiment is T5, EHF (Homo sapiens, UniProt Q9NZC4 1-300).
T5 sequence: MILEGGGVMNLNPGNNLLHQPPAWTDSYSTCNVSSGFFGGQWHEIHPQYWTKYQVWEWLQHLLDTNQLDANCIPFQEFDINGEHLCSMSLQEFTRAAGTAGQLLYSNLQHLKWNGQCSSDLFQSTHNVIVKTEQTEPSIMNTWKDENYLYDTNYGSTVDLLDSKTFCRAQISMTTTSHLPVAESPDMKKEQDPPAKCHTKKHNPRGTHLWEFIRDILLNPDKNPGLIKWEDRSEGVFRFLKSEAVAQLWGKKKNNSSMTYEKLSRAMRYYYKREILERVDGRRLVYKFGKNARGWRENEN
Particulars: protein: recombinant; tags: N-terminal GST; dsDNA, one strand shown. In outline: as §1

In the next experiment the target is SPI1 (Homo sapiens, UniProt P17947 1-270). As to conditions: protein: recombinant; tags: N-terminal GST; dsDNA, one strand shown. In outline:
as §1

The target of a further experiment is SPIB (Homo sapiens, UniProt Q01892 1-262). Particulars: protein: recombinant; tags: N-terminal GST; dsDNA, one strand shown. In outline: as §1
Sequence of SPIB (Q01892 whole entry): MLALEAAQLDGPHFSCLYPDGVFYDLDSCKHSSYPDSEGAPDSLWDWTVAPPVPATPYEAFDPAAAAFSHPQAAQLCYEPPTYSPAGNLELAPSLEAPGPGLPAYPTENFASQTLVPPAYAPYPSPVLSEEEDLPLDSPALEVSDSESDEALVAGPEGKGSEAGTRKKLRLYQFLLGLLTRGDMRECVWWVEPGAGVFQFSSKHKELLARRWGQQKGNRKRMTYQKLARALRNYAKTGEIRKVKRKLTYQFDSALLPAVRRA
A further experiment addresses T6, ELK3 (Homo sapiens, UniProt P41970 1-407).
T6 sequence: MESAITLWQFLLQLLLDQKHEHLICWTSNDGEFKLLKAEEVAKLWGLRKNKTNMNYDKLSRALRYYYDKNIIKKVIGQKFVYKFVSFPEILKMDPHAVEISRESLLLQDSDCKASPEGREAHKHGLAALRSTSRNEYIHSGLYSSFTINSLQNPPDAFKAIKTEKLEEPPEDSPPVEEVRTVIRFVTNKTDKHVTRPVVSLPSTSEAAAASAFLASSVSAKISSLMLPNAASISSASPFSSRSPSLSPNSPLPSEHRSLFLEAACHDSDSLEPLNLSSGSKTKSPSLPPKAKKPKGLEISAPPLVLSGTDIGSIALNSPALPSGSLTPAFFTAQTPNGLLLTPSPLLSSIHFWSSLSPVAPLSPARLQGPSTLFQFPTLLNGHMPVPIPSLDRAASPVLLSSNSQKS
As to conditions: protein: recombinant; tags: N-terminal GST; dsDNA, one strand shown. The gist of the method: as §1

Another experiment addresses T7, FEV (Homo sapiens, UniProt Q99581 1-238).
T7 sequence: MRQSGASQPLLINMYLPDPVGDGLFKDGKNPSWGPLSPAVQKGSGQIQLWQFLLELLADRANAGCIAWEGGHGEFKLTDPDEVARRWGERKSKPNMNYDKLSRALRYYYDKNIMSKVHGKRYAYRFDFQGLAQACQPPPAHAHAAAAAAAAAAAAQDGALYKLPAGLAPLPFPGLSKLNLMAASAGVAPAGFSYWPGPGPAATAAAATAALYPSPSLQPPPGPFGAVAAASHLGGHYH
As to conditions: protein: recombinant; tags: N-terminal GST; dsDNA, one strand shown. In outline: as §1

The target of the next experiment is ETV5 (Homo sapiens, UniProt P41161 1-510). As to conditions: protein: recombinant; tags: N-terminal GST; dsDNA, one strand shown. In outline:
as §1

A further experiment addresses HSF1 (Homo sapiens, UniProt Q00613 1-529). Particulars: protein: recombinant; tags: N-terminal GST; chain copies: 3; dsDNA, one strand shown. In outline:
as §1

Another experiment deals with T8, SPIC (Homo sapiens, UniProt Q8N5J4 1-248).
T8 sequence: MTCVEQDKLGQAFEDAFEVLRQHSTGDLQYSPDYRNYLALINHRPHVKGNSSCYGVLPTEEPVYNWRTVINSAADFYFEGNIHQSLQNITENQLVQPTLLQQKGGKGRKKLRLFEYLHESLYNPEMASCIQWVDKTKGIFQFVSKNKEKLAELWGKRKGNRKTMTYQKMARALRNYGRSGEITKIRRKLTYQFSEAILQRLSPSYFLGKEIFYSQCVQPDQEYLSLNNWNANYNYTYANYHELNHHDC
As to conditions: protein: recombinant; tags: N-terminal GST; dsDNA, one strand shown. In outline: as §1

Another experiment concerns the target ELF4 (Homo sapiens, UniProt Q99607 1-663). Particulars: protein: recombinant; tags: N-terminal GST; dsDNA, one strand shown. In outline:
as §1

The target of another experiment is T9, ELK4 (Homo sapiens, UniProt P28324-2 1-405).
T9 sequence: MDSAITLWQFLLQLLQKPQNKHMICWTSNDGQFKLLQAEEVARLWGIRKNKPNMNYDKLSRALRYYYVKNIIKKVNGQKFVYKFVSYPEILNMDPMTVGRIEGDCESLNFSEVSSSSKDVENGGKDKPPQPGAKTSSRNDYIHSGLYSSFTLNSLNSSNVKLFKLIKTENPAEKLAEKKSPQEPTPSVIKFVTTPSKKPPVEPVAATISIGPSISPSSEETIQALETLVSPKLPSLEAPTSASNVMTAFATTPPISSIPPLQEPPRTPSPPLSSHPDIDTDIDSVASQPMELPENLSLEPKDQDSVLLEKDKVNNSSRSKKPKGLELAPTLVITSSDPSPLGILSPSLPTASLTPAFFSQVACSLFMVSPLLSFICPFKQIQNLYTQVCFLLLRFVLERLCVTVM
Particulars: protein: recombinant; tags: N-terminal GST; dsDNA, one strand shown. In outline: as §1

For the next experiment, the target named is T10, ETV2 (Homo sapiens, UniProt O00321 1-342).
T10 sequence: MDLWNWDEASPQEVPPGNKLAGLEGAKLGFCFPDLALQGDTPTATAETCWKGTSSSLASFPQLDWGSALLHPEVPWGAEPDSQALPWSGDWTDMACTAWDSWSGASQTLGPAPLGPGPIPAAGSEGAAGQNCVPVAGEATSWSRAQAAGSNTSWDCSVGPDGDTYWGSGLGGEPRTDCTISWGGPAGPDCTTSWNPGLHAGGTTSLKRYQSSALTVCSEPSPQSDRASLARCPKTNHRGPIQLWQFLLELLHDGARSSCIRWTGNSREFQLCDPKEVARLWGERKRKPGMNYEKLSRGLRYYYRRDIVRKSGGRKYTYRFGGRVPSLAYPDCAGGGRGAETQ
As to conditions: protein: recombinant; tags: N-terminal GST; dsDNA, one strand shown. In outline: as §1

A further experiment concerns the target T11, ELF3 (Homo sapiens, UniProt P78545 1-371).
T11 sequence: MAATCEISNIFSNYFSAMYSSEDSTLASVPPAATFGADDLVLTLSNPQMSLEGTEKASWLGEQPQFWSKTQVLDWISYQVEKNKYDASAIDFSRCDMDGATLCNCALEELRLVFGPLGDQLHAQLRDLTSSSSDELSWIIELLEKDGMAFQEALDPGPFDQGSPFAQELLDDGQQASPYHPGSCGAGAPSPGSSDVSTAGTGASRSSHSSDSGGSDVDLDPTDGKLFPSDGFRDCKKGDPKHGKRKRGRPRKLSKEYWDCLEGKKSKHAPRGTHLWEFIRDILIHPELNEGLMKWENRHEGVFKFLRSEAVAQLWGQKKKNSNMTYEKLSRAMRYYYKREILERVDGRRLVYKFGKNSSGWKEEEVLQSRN
Particulars: protein: recombinant; tags: N-terminal GST; dsDNA, one strand shown. In outline:
as §1

In a further experiment the target is CRX (Homo sapiens, UniProt O43186 1-299). Particulars: protein: recombinant; tags: N-terminal GST; dsDNA, one strand shown. The gist of the method:
as §1

The next experiment has as its target ETV1 (Homo sapiens, UniProt P50549 1-477). As to conditions: protein: recombinant; tags: N-terminal GST; dsDNA, one strand shown. The gist of the method: as §1

Sequence of HSF1 (Q00613 whole entry): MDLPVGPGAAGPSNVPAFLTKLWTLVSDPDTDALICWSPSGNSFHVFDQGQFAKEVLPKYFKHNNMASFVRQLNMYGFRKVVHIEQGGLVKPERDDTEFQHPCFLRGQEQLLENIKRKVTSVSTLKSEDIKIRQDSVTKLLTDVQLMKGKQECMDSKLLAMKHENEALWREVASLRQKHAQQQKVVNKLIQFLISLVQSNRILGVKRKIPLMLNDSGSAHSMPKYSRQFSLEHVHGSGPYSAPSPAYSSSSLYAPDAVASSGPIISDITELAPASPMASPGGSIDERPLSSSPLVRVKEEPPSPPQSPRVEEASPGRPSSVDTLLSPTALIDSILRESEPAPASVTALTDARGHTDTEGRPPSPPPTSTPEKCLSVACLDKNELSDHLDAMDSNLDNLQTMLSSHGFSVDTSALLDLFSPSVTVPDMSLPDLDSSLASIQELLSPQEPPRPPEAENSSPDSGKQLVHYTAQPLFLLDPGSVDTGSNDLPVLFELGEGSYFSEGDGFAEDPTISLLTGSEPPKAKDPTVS
Sequence of ETV1 (P50549 whole entry): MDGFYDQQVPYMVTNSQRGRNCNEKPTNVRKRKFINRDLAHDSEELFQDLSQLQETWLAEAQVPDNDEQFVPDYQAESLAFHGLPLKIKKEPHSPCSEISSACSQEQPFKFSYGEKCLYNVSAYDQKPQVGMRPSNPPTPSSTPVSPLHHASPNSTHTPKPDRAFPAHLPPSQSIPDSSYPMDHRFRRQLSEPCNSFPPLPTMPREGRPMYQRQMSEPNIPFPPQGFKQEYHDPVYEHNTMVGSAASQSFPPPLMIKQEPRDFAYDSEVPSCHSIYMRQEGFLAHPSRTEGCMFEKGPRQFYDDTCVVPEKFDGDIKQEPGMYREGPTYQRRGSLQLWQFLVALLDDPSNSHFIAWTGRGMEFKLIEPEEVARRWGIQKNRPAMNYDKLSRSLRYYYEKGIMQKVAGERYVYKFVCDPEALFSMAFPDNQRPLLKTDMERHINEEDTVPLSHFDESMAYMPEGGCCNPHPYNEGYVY
Sequence of CRX (O43186 whole entry): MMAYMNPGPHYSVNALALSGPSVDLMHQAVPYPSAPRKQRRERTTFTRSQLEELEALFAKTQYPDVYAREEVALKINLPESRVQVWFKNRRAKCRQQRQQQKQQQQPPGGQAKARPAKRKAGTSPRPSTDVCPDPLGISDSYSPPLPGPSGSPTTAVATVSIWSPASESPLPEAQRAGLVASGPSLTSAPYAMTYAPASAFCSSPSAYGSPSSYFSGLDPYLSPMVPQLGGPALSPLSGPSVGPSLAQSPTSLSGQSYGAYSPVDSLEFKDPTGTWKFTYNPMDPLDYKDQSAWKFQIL
Sequence of ELF4 (Q99607 whole entry): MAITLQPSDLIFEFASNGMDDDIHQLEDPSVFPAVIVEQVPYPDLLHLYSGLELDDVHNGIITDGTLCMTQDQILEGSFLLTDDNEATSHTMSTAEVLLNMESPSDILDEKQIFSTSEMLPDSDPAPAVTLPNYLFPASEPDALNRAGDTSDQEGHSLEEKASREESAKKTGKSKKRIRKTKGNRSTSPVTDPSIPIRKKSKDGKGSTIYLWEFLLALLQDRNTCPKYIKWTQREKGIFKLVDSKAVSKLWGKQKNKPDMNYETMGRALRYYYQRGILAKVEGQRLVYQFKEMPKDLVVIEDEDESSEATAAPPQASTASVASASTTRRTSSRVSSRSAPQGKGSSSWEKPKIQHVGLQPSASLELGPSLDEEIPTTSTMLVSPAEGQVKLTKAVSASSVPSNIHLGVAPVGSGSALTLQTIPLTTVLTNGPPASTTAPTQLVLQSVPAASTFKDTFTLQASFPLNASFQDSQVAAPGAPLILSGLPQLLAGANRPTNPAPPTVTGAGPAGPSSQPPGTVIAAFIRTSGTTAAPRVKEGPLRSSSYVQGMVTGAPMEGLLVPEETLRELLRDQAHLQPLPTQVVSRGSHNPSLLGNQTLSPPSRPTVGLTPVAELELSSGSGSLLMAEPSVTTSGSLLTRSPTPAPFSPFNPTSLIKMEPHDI
Sequence of ETV5 (P41161 whole entry): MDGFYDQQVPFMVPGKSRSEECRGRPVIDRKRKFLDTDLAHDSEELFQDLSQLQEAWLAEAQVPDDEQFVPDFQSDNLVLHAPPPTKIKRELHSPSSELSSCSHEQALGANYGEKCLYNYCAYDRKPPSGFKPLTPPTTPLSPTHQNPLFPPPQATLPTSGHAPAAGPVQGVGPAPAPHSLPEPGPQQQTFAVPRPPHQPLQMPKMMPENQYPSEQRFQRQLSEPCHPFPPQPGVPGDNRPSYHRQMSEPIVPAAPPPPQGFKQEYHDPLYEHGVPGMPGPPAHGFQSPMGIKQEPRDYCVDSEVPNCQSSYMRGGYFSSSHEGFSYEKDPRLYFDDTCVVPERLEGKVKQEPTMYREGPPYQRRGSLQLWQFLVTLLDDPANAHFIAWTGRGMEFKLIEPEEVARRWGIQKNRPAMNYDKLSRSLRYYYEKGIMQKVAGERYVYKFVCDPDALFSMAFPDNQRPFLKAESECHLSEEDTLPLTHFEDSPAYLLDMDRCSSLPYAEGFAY

TAAACC: the binding signal in the experiment with FLI1 is 1.27 fold enrichment (6-mer frequency, TF over GST control); in the experiment with ELK1, 1.22 fold enrichment (6-mer frequency, TF over GST control); with GABPA, 1.22 fold enrichment (6-mer frequency, TF over GST control); with ERG, 1.21 fold enrichment (6-mer frequency, TF over GST control); in the experiment with ELF1, 1.26 fold enrichment (6-mer frequency, TF over GST control); with EHF it was 1.17 fold enrichment (6-mer frequency, TF over GST control). The binding signal was 1.19 fold enrichment (6-mer frequency, TF over GST control) in the experiment with SPI1; 1.31 fold enrichment (6-mer frequency, TF over GST control) in the experiment with SPIB; 1.25 fold enrichment (6-mer frequency, TF over GST control) with ELK3; 1.29 fold enrichment (6-mer frequency, TF over GST control) in the experiment with FEV; 1.23 fold enrichment (6-mer frequency, TF over GST control) in the experiment with ETV5; 1.46 fold enrichment (6-mer frequency, TF over GST control) with HSF1. Further, the binding signal was 1.13 fold enrichment (6-mer frequency, TF over GST control) in the experiment with SPIC; 1.19 fold enrichment (6-mer frequency, TF over GST control) with ELF4; 1.32 fold enrichment (6-mer frequency, TF over GST control) in the experiment with ELK4; 1.27 fold enrichment (6-mer frequency, TF over GST control) with ETV2; 1.35 fold enrichment (6-mer frequency, TF over GST control) with ELF3; 2.11 fold enrichment (6-mer frequency, TF over GST control) in the experiment with CRX. Also, the binding signal with ETV1 was 1.23 fold enrichment (6-mer frequency, TF over GST control).
